About 83,000 compounds went through this panel and 20% of them were active in at least one assay; those are over-represented in the sample as a whole.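 Cell lines were cultured in 96-well plates, exposed to a single compound concentration, and assessed for percent growth 48 hours later.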 Unmarked numbers belong to inactive results. The source made the active and inactive calls.
These compounds were tested on NCI/ADR-RES ovarian (assay: NCI-60 one-dose screen, 48 h (100 = growth as untreated, 0 = no growth, -100 = all killed)). Conditions: 10 µM unless noted.
Protocol: Growth inhibition of the NCI/ADR-RES human […] tumor cell line is measured as a screen for anti-cancer activity. Cells are grown in 96 well plates and exposed to the test compound for 48 hours. Compounds are tested at a single concentration, which is 10^-5 M for most compounds. The reported endpoint is percent growth (GI% or GIPRCNT), where numbers from 0 - 100% represent growth inhibition, and numbers from -100% - 0 represent cell death. For example, a value of 40 represents 60% growth inhibition. A value of 0 means no net growth occurred over the course of the experiment. A value of -40 indicates 40% of cells at the beginning of the experiment died by the end of the experiment. A value of -100 means all cells are dead at the end of the experiment.
NCI-60 Human Tumor Cell Lines Screen was performed using the standard one-dose NCI protocol, which is described in more detail at https://dtp.cancer.gov/discovery_development/nci-60/default.htm.
Compounds with GIPRCNT values below 10 were considered active. Activity score was based on GIPRCNT using the following formula: […]
Score is 0 for GIPRCNT values of 100 or above, 50 for GIPRCNT values of 0, and 100 for GIPRCNT values of -100.

| SMILES | growth |
| --- | --- |
| OC(c1ccc(Cl)cc1)(c1ccc(Cl)cc1)C(O)(c1ccc(Cl)cc1)c1ccc(Cl)cc1 | 48.5% |
| C[n+]1c(-c2ccccc2)c2cc(N)ccc2c2ccccc21 | 100% |
| COc1ccc(C(=O)c2nccc3cc(OC)c(OC)cc23)cc1OC | 83.9% |
| Cc1ccc2c(c1)/C(=N\N=C/c1cn(C(C)C)c3ccccc13)C(=O)N2 | 79% |
| O=[N+]([O-])c1cc(CCl)ccc1OCCBr | 110% |
| CC1Cc2c(ncnc2-n2cnc3ccccc32)N(C)c2ccccc21 (stereo not given) | 9.36% (active) |
| CC(=O)O.CC(=O)O.O.[Fe] | 102% |
| CC(C)(C)OC(=O)N1C=C/C(=C\Cn2cc(-c3ccccc3)nn2)CC1 | 76.9% |
| CCCCOC(=O)c1cccc([N+](=O)[O-])c1 | 107% |
| CC(C)CCSC1=CC(=O)c2ccccc2C1=O | 76.3% |
| N#Cc1c(N2CCOCC2)nc(=S)[nH]c1-c1ccco1 | 40.2% |
| Cc1cccc(C[C@H](NC(=O)Nc2ccc(C)cc2F)C(=O)N[C@@H]2C(=O)N3C[C@H](O)C[C@H]3C(=O)N3CCN(C)C[C@H]3C(=O)N[C@@H](C)C(=O)N3C[C@H](C)C[C@H]3C(=O)O[C@H]2C)c1 | 114% |
| Cc1cc(C)nc(SCC(=O)Nc2cccc(N=Cc3ccccc3O)c2)n1 | 100% |
| CCc1cccc(Cl)c1 | 103% |
| COc1c(B(O)O)cccc1-c1nc2ccc3[nH]ncc3c2c2c1CCC2 | 81.4% |
| C[n+]1cccc(NC(=O)c2ccc3ccc4ccc(C(=O)Nc5ccc[n+](C)c5)nc4c3n2)c1 | 101% |
| O=c1[nH]c2cc(Cl)c(Cl)cc2n2cc3ncccc3c12 | 81.8% |
| CCOC(=O)c1nn(C2CCCCO2)c2ccc(NC(=O)CSc3nc4ccccc4c(=O)[nH]3)cc12 (stereo not given) | 107% |
| CC(C)C1=NOC(=O)C1=Cc1cn(-c2ccccc2)nc1-c1cccc([N+](=O)[O-])c1 | 97% |
| CCOC(=O)c1nn(C2CCCCO2)c2ccc(NS(=O)(=O)c3ccc(C)cc3)cc12 (stereo not given) | 99.6% |

| SMILES | growth |
| --- | --- |
| CC(C)CCSc1nc(N)nc2nc[nH]c12 | 104% |
| c1cc2ccc3cc2cc1CNCCN1CCNCc2ccc4ccc(cc4c2)CNCCN(CCNC3)CCNCc2ccc3ccc(cc3c2)CNCC1 | 99% |
| O=C(Nc1cc(F)cc2cccnc12)c1cnc(N2CCNCC2)cn1 | 87.6% |
| C=C(C)[C@@H]1CC[C@]2(C)[C@H](CC=C3[C@@H]4[C@@H](C)[C@H](C)CC[C@]4(C(N)=O)CC[C@]32C)[C@@]1(C)CCC#N | -32% [100 µM] (active) |
| CC(C)(C)c1cc(C(=O)Nc2cc3ccccc3cc2C(=O)NCCN)cc(C(C)(C)C)c1 | -62.3% (active) |
| O=C(Nc1ccc(F)cc1)c1ccccc1 | 98.9% |
| Nn1c(Nc2ccc(S(=O)(=O)Nc3ncccn3)cc2)nnc(/C=C/c2c(O)ccc3ccccc23)c1=O | 94.6% |
| O=C(OCc1ccc2c(Cl)cc(Cl)c(O)c2n1)N1CCN(C(=O)c2cc3cc(F)ccc3[nH]2)CC1 | 2.35% (active) |
| CCOc1cccc2c(NC(C)CCCN(CC)CC)c(C)cnc12 (stereo not given) | 114% |
| Cn1cc(-c2noc(C(=O)c3cn(C)c4ncc(Br)cc34)n2)c2ccccc21 | 106% |
| CCc1ccc(C2=C/C(=C/c3ccccc3)C(=O)N2CCc2ccc(S(N)(=O)=O)cc2)cc1 | 104% |
| CCOC(=O)C1=C(C(=O)c2ccc(Br)cc2)C(c2ccc(Br)cc2)NC(=S)N1 (stereo not given) | 103% |
| O=C(Nc1cccc(C2=NCCN2)c1)c1cccc(C(=O)Nc2cccc(C3=NCCN3)c2)c1 | 98.8% |
| Cc1ccc(S(=O)(=O)NCCCNc2nccc(-c3c(-c4cccc(F)c4)nc4occn34)n2)cc1 | 85% |
| O=C(NCCCCCCCNC(=O)OCc1ccc2c(Cl)cc(Cl)c(O)c2n1)OCc1ccc2c(Cl)cc(Cl)c(O)c2n1 | -29.5% (active) |
| C=CCCC1(C)NC(=O)NC1=O (stereo not given) | 103% |
| O=C1Cc2c(sc3c(F)cccc23)C(c2ccccc2[N+](=O)[O-])N1 (stereo not given) | 106% |
| CCN1c2ccccc2C(Cl)(c2ccc(N(C)C)cc2)c2ccccc21 | 85.8% |
| CCCC(NC(=O)OCc1ccccc1)C(=O)O (stereo not given) | 60.4% |
| N#Cc1ccc(-c2ccc(COc3ccc(CC4SC(=O)NC4=O)cc3)cc2)cc1 (stereo not given) | 37.8% |
